The supplement of paper PMC9942566
Where a name gives a salt, the structure may show the parent alone. ± gives the standard deviation of the averaged measurements.

Key:
[1] = test system: Serratia marcescens K904 PosmB-luxCDABE reporter (pMQ747); test: PosmB-lux reporter fold induction (RLU/OD600 relative to no-compound control), highest over Biolog concentrations; higher = stronger reporter activation; conditions: ΔrcsB mutant CMS5177; 4 h
Protocol: (§1)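 Serratia marcescens K904 (wild type) or its isogenic ΔrcsB mutant, carrying the Rcs-dependent PosmB-luxCDABE reporter plasmid pMQ747, was grown in LB at OD600 0.1 in Biolog Phenotype MicroArray plates PM11-20 for 4 h at 30-32°C. Each compound is present at 3-4 proprietary concentrations (not stated); per the Fig. S1 legend the value given is the highest fold over those wells. Three independent trials.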

[2] = test system: Serratia marcescens K904 PosmB-luxCDABE reporter (pMQ747); test: PosmB-lux reporter fold induction (RLU/OD600 relative to no-compound control), highest over Biolog concentrations; higher = stronger Rcs reporter activation; conditions: wild type K904; 4 h
Protocol: as §1

Structure (SMILES) | PosmB-lux reporter fold induction [1] | PosmB-lux reporter fold induction [2]
N=C(N)N [Guanidine hydrochloride] (Biolog plate: PM15, well positions: A5-8) | 2.09 ± 0.16 | –
CO/N=C(\C(=O)N[C@@H]1C(=O)N2C(C(=O)O)=C(CSc3nc(=O)c(O)nn3C)CS[C@H]12)c1csc(N)n1 [Ceftriaxone] (Biolog plate: PM11, well positions: G1-4) | 1.12 ± 0.14 | –
Cn1nnnc1SCC1=C(C(=O)O)N2C(=O)[C@@H](NC(=O)[C@H](OC=O)c3ccccc3)[C@H]2SC1 [cefamandole nafate] (Biolog plate: PM17, well positions: G5-8) | 1.52 ± 0.36 | –
CCn1cc(C(=O)O)c(=O)c2cnc(N3CCNCC3)nc21 [pipemidic acid] (Biolog plate: PM18, well positions: B5-8) | 1.91 ± 0.5 | 1.46 ± 0.24
CC[C@H]1OC(=O)[C@H](C)[C@@H](O[C@H]2C[C@@](C)(OC)[C@@H](O)[C@H](C)O2)[C@H](C)[C@@H](O[C@@H]2O[C@H](C)C[C@H](N(C)C)[C@H]2O)[C@](C)(O)C[C@@H](C)C(=O)[C@H](C)[C@@H](O)[C@]1(C)O [Erythromycin] (Biolog plate: PM11, well positions: F5-8) | 1.46 ± 0.041 | 1.38 ± 0.32
CC(C)c1nc2nc(N)nc(N)c2nc1C(C)C [2,4-Diamino-6,7-diisopropyl-pteridine] (Biolog plate: PM12, well positions: E1-4) | 2.91 ± 0.33 | –
On1ccccc1=S [1-Hydroxy-pyridine-2-thione] (Biolog plate: PM14, well positions: C5-8) | 1.1 ± 0.053 | –
CCOc1ccc2ccccc2c1C(=O)N[C@@H]1C(=O)N2[C@@H]1SC(C)(C)[C@@H]2C(=O)O [Nafcillin] (Biolog plate: PM11, well positions: D9-12) | 1.05 ± 0.14 | –
CN[C@@H]1[C@H](O[C@H]2[C@H](O[C@H]3[C@H](O)[C@@H](O)[C@H](NC(=N)N)[C@@H](O)[C@@H]3NC(=N)N)O[C@@H](C)[C@]2(O)CO)O[C@@H](CO)[C@H](O)[C@H]1O [dihydro-streptomycin] (Biolog plate: PM19, well positions: G5-8) | 0.97 ± 0.18 | –
Cc1cc(O)cc(C)c1Cl [chloroxylenol] (Biolog plate: PM16, well positions: H5-8) | 1.72 ± 0.43 | –
Cc1onc(-c2ccccc2Cl)c1C(=O)N[C@@H]1C(=O)N2[C@@H]1SC(C)(C)[C@@H]2C(=O)O [Cloxacillin] (Biolog plate: PM11, well positions: B5-8) | 1.06 ± 0.1 | –
CCC(C)CCCC(=O)N[C@@H](CCN)C(=O)N[C@H](C(=O)N[C@@H](CCN)C(=O)N[C@H]1CCNC(=O)[C@H]([C@@H](C)O)NC(=O)[C@H](CCN)NC(=O)[C@H](CCN)NC(=O)[C@H](CC(C)C)NC(=O)[C@@H](CC(C)C)NC(=O)[C@H](CCN)NC1=O)[C@@H](C)O (stereo partly specified) [Colistin] (Biolog plate: PM11, well positions: C5-8) | 1.1 ± 0.22 | –
OC(CCN1CCCCC1)(c1ccccc1)c1ccccc1 [pridinol] (Biolog plate: PM20, well positions: F9-12) | 1.5 ± 0.42 | –
CO/N=C(\C(=O)N[C@@H]1C(=O)N2C(C(=O)O)=C(COC(N)=O)CS[C@H]12)c1ccco1 [Cefuroxime] (Biolog plate: PM13, well positions: D1-4) | 1.42 ± 0.51 | 1.85 ± 0.24
CCn1cc(C(=O)O)c(=O)c2cc(F)c(N3CCNC(C)C3)c(F)c21 (stereo unspecified) [Lomefloxacin] (Biolog plate: PM11, well positions: B9-12) | 1.19 ± 0.24 | –
[Cl][Fe]([Cl])[Cl] [ferric chloride] (Biolog plate: PM16, well positions: G5-8) | 1.47 ± 0.36 | –
CN(C)c1ccc(O)c2c1C[C@H]1C[C@H]3[C@H](N(C)C)C(O)=C(C(N)=O)C(=O)[C@@]3(O)C(O)=C1C2=O [Minocycline] (Biolog plate: PM11, well positions: C9-12) | 1.8 ± 0.42 | 2.54 ± 0.15
N[C@H](CO)C(=O)O [D-serine] (Biolog plate: PM17, well positions: A2-4) | 1.12 ± 0.081 | 2.39 ± 1.2

Structure (SMILES) | PosmB-lux reporter fold induction [1] | PosmB-lux reporter fold induction [2]
Cn1cnc([N+](=O)[O-])c1Sc1ncnc2[nH]cnc12 [azathioprine] (Biolog plate: PM18, well positions: B9-12) | 0.729 ± 0.15 | –
O=C(O)CN(CCN(CC(=O)O)CC(=O)O)CC(=O)O (Biolog plate: PM15, well positions: B5-8) | 1.22 ± 0.17 | –
CC1(C)S[C@@H]2[C@H](NC(=O)C(C(=O)O)c3ccccc3)C(=O)N2[C@H]1C(=O)O (stereo partly specified) [Carbenicillin] (Biolog plate: PM14, well positions: G5-8) | 1.05 ± 0.096 | –
c1cnc2c(c1)ccc1cccnc12 [1,10-Phenanthroline] (Biolog plate: PM15, well positions: C9-12) | 1.32 ± 0.23 | –
O=C(N[C@H](CO)[C@H](O)c1ccc([N+](=O)[O-])cc1)C(Cl)Cl [Chloramphenicol] (Biolog plate: PM11, well positions: F1-4) | 1.56 ± 0.59 | –
CC(Oc1ccccc1)C(=O)N[C@@H]1C(=O)N2[C@@H]1SC(C)(C)[C@@H]2C(=O)O (stereo partly specified) [phenethicillin] (Biolog plate: PM19, well positions: F1-4) | 1.15 ± 0.37 | –
CO/N=C(\C(=O)N[C@@H]1C(=O)N2C(C(=O)O)=C(COC(C)=O)CS[C@H]12)c1csc(N)n1 [cefotaxime] (Biolog plate: PM16, well positions: A2-4) | 1.11 ± 0.047 | –
C[C@@H]1NC(=O)[C@@H](N)CNC(=O)[C@H](C2CCNC(=N)N2)NC(=O)/C(=C/NC(N)=O)NC(=O)[C@H](CNC(=O)CC(N)CCCN)NC1=O.N=C1NCC[C@H]([C@@H]2NC(=O)/C(=C/NC(N)=O)NC(=O)[C@H](CNC(=O)C[C@@H](N)CCCN)NC(=O)[C@H](CO)NC(=O)[C@@H](N)CNC2=O)N1 [Capreomycin] (Biolog plate: PM11, well positions: D1-4) | 1.09 ± 0.081 | –
CC1=CC(=O)c2ccccc2C1=O [Menadione] (Biolog plate: PM15, well positions: G9-12) | 0.917 ± 0.14 | –
CCS(=O)(=O)CCn1c([N+](=O)[O-])cnc1C [tinidazole] (Biolog plate: PM18, well positions: F5-8) | 1 ± 0.3 | –
NCC(=O)O [Glycine] (Biolog plate: PM13, well positions: F5-8) | 1.39 ± 0.27 | –
Cc1cc(C)nc(NS(=O)(=O)c2ccc(N)cc2)n1 [Sulfamethazine] (Biolog plate: PM12, well positions: D5-8) | 1.41 ± 0.34 | –
S=c1nc[nH]c2nc[nH]c12 [6-Mercapto-purine] (Biolog plate: PM13, well positions: C1-4) | 1.22 ± 0.54 | –
CC[C@H]1OC(=O)C[C@@H](O)[C@H](C)[C@@H](O[C@@H]2O[C@H](C)[C@@H](O[C@H]3C[C@@](C)(O)[C@@H](O)[C@H](C)O3)[C@H](N(C)C)[C@H]2O)[C@@H](CC=O)C[C@@H](C)C(=O)/C=C/C(C)=C/[C@@H]1CO[C@@H]1O[C@H](C)[C@@H](O)[C@@H](OC)[C@H]1OC [Tylosin] (Biolog plate: PM13, well positions: H9-12) | 4.38 ± 1.6 | –
CC(C(=O)O)c1cccc(C(=O)c2ccccc2)c1 (stereo unspecified) [ketoprofen (an NSAID)] (Biolog plate: PM18, well positions: A2-4) | 1 ± 0.37 | –
Cc1nnc(SCC2=C(C(=O)O)N3C(=O)[C@@H](NC(=O)Cn4cnnn4)[C@H]3SC2)s1 [Cefazolin] (Biolog plate: PM11, well positions: E1-4) | 1.12 ± 0.15 | –
O=C([O-])c1ccccc1O.[Na+] [sodium salicylate (NSAID)] (Biolog plate: PM17, well positions: B1-4) | 2.06 ± 0.94 | –
CS(=O)(=O)c1ccc([C@@H](O)[C@@H](CO)NC(=O)C(Cl)Cl)cc1 [thiamphenicol] (Biolog plate: PM18, well positions: A9-12) | 0.916 ± 0.32 | –
